Among all 2,400 compounds or so, about 1,400 (58%) were called active.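 How the source made its calls: active means inhibition of 30% or more at any tested dose; inconclusive means primary hits over the limit that were never retested; inactive means the rest.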 The set was probably picked from earlier hits. The list shows a part of the results.
Test: coupled detection enzyme interference, dose response, artefact control for MgcRacGAP inhibitor project, biochemical, coupled enzyme counter-screen (AID 624351);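 further: signal is the ADP detection kit reading of free GDP without any GAP enzyme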
Settings: ADP Hunter coupled enzyme counter-screen, fluorescence, no MgcRacGAP; series mostly up to 80 µM

Row | SMILES | IC50
1 | Cc1ccc(O)c(N=Cc2sc3ccccc3c2Cl)c1 | 39.7 µM (active)
2 | COc1cc(/C=N/NC(=O)C(=O)Nc2ccccn2)ccc1O | 27.8 µM (active)
3 | O=C(CN1CCN(c2ccc(O)cc2)CC1)NCC(=O)Nc1ccc(F)c(F)c1F | 61.8 µM (active)
4 | O=C(Nc1ccc(O)cc1)c1ccc2c(c1)C(=O)N(Cc1ccccc1)C2=O | inactive
5 | O=C(Sc1n[nH]c(=O)[nH]c1=O)c1ccccc1 | inactive
6 | O=C(CNC(=O)c1ccccc1Br)N/N=C/c1ccc(O)cc1 | 54.3 µM (active)
7 | COCCNCc1nc2sc(C)c(-c3ccccc3)c2c(=O)[nH]1 | inactive
8 | C=CCn1c(SCC(=O)Nc2ccc(N(C)C)cc2)nnc1-c1cccc(C)c1 | 58.8 µM (active)
9 | CCN1CCN(CCCOc2ccc(Cl)cc2Br)CC1 | inactive
10 | COc1cc(/C=C2\SC(N)=NC2=O)ccc1O | 16.4 µM (active)
11 | Clc1ccccc1CNCc1ccc2c(c1)OCO2 | inactive
12 | Cc1cc(=O)[nH]c(N/N=C/c2ccc(O)c(O)c2)n1 | 20.9 µM (active)
13 | O=C(O)c1ccc2c(c1)C(=O)/C(=C\c1ccco1)C2=O | inactive
14 | CCC(=Nc1ccc(N)cc1)C1=C(O)C(C(=O)OC)C(C)(C)CC1=O (stereo unspecified) | 7.76 µM (active)
15 | CC(NCc1ccc(S(N)(=O)=O)cc1)C(=O)N1c2ccccc2CC1C (stereo unspecified) | inactive
16 | COc1cc2c(cc1OC)C(c1cc(Br)c(OC)c(OC)c1)CC(=O)N2 (stereo unspecified) | inactive
17 | Cc1ccc(/C=N/n2c(-c3cccnc3)n[nH]c2=S)s1 | 43.8 µM (active)
18 | COc1cc(/C=N/NC(=O)c2cc[n+]([O-])cc2)ccc1O | 35.7 µM (active)
19 | Cc1ccccc1N1C(S)=C(C#N)C(=O)NC12CCCCC2 | inactive
20 | CCc1c(C)nc(N2CCN(c3ccc(OC)cc3)CC2)[nH]c1=O | inactive
21 | CN(C)c1ccc(Sc2ccc3nc(N)nc(N)c3c2)cc1 | 53.7 µM (active)
22 | Cc1ccc(NC(=O)CCC(=O)N/N=C/c2ccc(O)cc2O)cc1 | 61.8 µM (active)
23 | O=C(Nc1ccccc1)c1cccc(-c2nnc(-c3ccccc3)o2)c1 | inactive
24 | OC1CNc2c(ccc3ccccc23)C1 (stereo unspecified) | 16.5 µM (active)

Row | SMILES | IC50
25 | CCOc1ccc(CN2CCN(Cc3c[nH]c4ccccc34)CC2)cc1 | inactive
26 | Cn1cccc1/C=N/N1CCN(c2ccccc2)CC1 | 78.7 µM (active)
27 | Cc1[nH]c2ccccc2c1-c1csc(NC(=O)CSCCO)n1 | inactive
28 | COc1cc2c(cc1N)-c1ccc(N)cc1C2=O | 16.5 µM (active)
29 | COc1ccccc1OCCCCCCN1CCOCC1 | inactive
30 | COc1cc(/C=C/C(=O)OCC(=O)N2CC3(C)CC2CC(C)(C)C3)ccc1O (stereo unspecified) | 44.7 µM (active)
31 | CN(c1ccc(O)cc1)c1nc(-c2ccccc2)cs1 | 53.7 µM (active)
32 | CCOC(=O)c1c(N)sc2c1CCS(=O)(=O)C2 | inactive
33 | N#Cc1ccc(OCC(=O)Nc2ccc(N3CCCC3)cc2)cc1 | inactive
34 | O=C(NC(=S)Nc1ccc(O)cc1)C1CCCC1 | 31.8 µM (active)
35 | NS(=O)(=O)c1ccc(Nc2nc(-c3ccc(O)cc3)cs2)cc1 | 20.9 µM (active)
36 | c1ccc(Nc2cc(Nc3ccccc3)[nH]n2)cc1 | 57.9 µM (active)
37 | Cc1ccc(S(=O)(=O)N2CCOCC2)cc1NC(=O)CNCc1cccnc1 | inactive
38 | N#CC1=C(S)N(c2ccc(F)cc2)C2(CCCCC2)NC1=O | inactive
39 | CC1=C/C(=C(/c2cc(C)c(O)c(Br)c2)c2ccccc2S(=O)(=O)O)C=C(Br)C1=O | 62.4 µM (active)
40 | Cc1cc(C)c2c(=N)c3ccccc3n(CCCCCCCCn3c4ccccc4c(=N)c4c(C)cc(C)nc43)c2n1 | inactive
41 | CCN(CCNCC(O)COc1ccccc1C(C)C)c1cccc(C)c1 (stereo unspecified) | inactive
42 | C=CCc1cc(C=Nc2ccc(N3CCOCC3)cc2)cc(OCC)c1O | 14.6 µM (active)
43 | COc1ccc(CN2CCN(Cc3ccco3)CC2)cc1OC | inactive
44 | COc1ccc2c(-c3ccccc3)cc(N3CCOCC3)nc2c1 | inactive
45 | Brc1cccc(OCCN2CCOCC2)c1 | inactive
46 | CCC(CC)N1CCN(C(=O)c2cccc(Cl)c2)CC1 | inactive
47 | CC(C(=O)Nc1ccccc1C(F)(F)F)N1CCN(C)CC1 (stereo unspecified) | inactive
48 | O=C(Nc1ccccc1Cl)/C(Cl)=C(\Cl)S(=O)c1ccccc1 (stereo unspecified) | inactive

Row | SMILES | IC50
49 | O=C(/C=C/Nc1ccc(Nc2ccccc2)cc1)c1cccs1 | inactive
50 | CN(C)c1ccc(NS(=O)(=O)c2cc(Cl)ccc2Cl)cc1 | 50 µM (active)
51 | COc1ccc(NCc2cc3cc(OC)ccc3[nH]c2=O)cc1 | inactive
52 | Cc1cccc(N2C(=O)/C(=C\c3ccc(C(=O)O)cc3)c3ccccc3C2=O)c1 | inactive
53 | COc1cc(/C=N/NC(=O)CCNC(=O)c2ccccc2Cl)ccc1O | 32.2 µM (active)
54 | Cc1ccsc1/C=N/Nc1cccc(C(=O)O)c1 | 72.9 µM (active)
55 | CCOCCCNC(=O)CN1CCN(c2ccc(F)cc2)CC1 | inactive
56 | S=c1[nH]nc(-c2ccco2)n1/N=C/c1ccc(Cl)cc1 | 51.2 µM (active)
57 | COc1ccc2nc3cc(Cl)ccc3c(Nc3ccc(O)c(CN4CCN(C)CC4)c3)c2c1 | 82 µM (active)
58 | CCOC(=O)C1CCN(Cc2cn[nH]c2-c2ccccc2)CC1 | inactive
59 | CCCN1C(=O)/C(=C/c2cc(C)n(C)c2C)SC1=Nc1ccc(OCC)cc1 | inactive
60 | CCN1CCN(C(=S)NCC2CCCO2)CC1 (stereo unspecified) | inactive
61 | COc1ccc(/C=N/Nc2cc(C)nc3c(C)cccc23)cc1 | inactive
62 | C[n+]1c2cc(N)ccc2cc2ccc(N)cc21 | inactive
63 | CCOc1cc(/C=N/NC(=O)C(C)Sc2ccccn2)ccc1O (stereo unspecified) | 44.5 µM (active)
64 | COc1ccc(OC)c(CN2CCSCC2)c1 | inactive
65 | C/C(=N\Nc1ccc(S(=O)(=O)N2CCCCC2)cn1)c1ccc(O)cc1 | 20 µM (active)
66 | COc1cc2c(cc1OC)C(/C=C/c1ccco1)=NCC2 | inactive
67 | COc1cc(/C=N\NC(=O)CNC(=O)C2COc3ccccc3O2)ccc1O (stereo unspecified) | 35.8 µM (active)
68 | CCc1cc(/C(Cc2ccccn2)=N\O)c(O)cc1O | 32.1 µM (active)
69 | CCS(=O)(=O)c1nn2c(N)c(/C=C3/C=CC(=O)C(OC)=C3)c(=O)nc2s1 | 39.6 µM (active)
70 | COc1ccc(NC(=O)/C(Cl)=C(/Cl)S(=O)Cc2ccccc2)cn1 (stereo unspecified) | inactive
71 | COc1ccc(-c2cc3ccccc3n2CC(O)CN2CCCCC2)cc1 (stereo unspecified) | inactive
